From PubChem BioAssay (NCI)
This is part of a sample that, as a whole, favours compounds with a hit. Of some 79,000 tested, about 15% had one in any assay. Values without a mark were called inactive. Activity calls are given as the source filed them. No stated cut-off is given here; in the data, active means growth inhibition above about 70%; inactive means the rest.

Assays:
[1] = NCI Yeast Anticancer Drug Screen. Data for the rad50 strain (AID 155);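 further: 0% = growth of vehicle-only cultures of the same strain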; settings: S. cerevisiae rad50 strain growth inhibition, hits give high values
Outline: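 Inhibition values express reduced yeast growth in compound-treated cultures relative to vehicle-treated controls.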

[2] = NCI Yeast Anticancer Drug Screen. Data for the mec2-1 strain (AID 157); settings: S. cerevisiae mec2-1 strain, hits give high values
Outline: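 Compounds were applied to mec2-1 yeast cells. Their growth was then compared with that of vehicle-treated cultures to give growth inhibition.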

[3] = NCI Yeast Anticancer Drug Screen. Data for the sgs1 mgt1 strain (AID 161);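 further: 0% = growth of cultures given vehicle only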; settings: S. cerevisiae sgs1 mgt1 strain, hits give high values
Outline: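 Compounds are added to genetically altered yeast, and growth is compared with cultures given vehicle alone to give percent inhibition.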

[4] = NCI Yeast Anticancer Drug Screen. Data for the cln2 rad14 strain (AID 165);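 further: 0% = growth equal to vehicle treated cultures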; settings: S. cerevisiae cln2 rad14 strain, hits give high values
Outline: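 Strain: cln2 rad14 yeast, altered in cell cycle control and DNA damage repair. Read-out: growth inhibition vs vehicle.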

[5] = NCI Yeast Anticancer Drug Screen. Data for the bub3 strain (AID 167); settings: S. cerevisiae bub3 mutant strain, hits give high values
Outline: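 Steps: expose the mutant yeast strain to compound; grow alongside vehicle-treated cultures; measure growth; express inhibition against the vehicle cultures.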

[6] = NCI Yeast Anticancer Drug Screen. Data for the mlh1 rad18 strain (AID 175); settings: S. cerevisiae mlh1 rad18 strain growth inhibition, hits give high values
Outline: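 A repair-deficient yeast strain is exposed to test compound, and growth is scored relative to vehicle-treated controls.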

[7] = at 5.0 µM (retest, dose inferred, filed as 0.5)
[8] = at 50.0 µM (retest, dose inferred, filed as 5.0)

| Structure (SMILES) | growth inhibition [1, 7] | growth inhibition [1, 8] | growth inhibition ([1]; at 50.0 µM) | growth inhibition [2, 7] | growth inhibition [2, 8] | growth inhibition ([2]; at 50.0 µM) | growth inhibition [3, 7] | growth inhibition [3, 8] | growth inhibition ([3]; at 50.0 µM) | growth inhibition [4, 7] | growth inhibition [4, 8] | growth inhibition ([4]; at 50.0 µM) | growth inhibition [5, 7] | growth inhibition [5, 8] | growth inhibition ([5]; at 50.0 µM) | growth inhibition [6, 7] | growth inhibition [6, 8] | growth inhibition ([6]; at 50.0 µM) |
| --- | --- | --- | --- | --- | --- | --- | --- | --- | --- | --- | --- | --- | --- | --- | --- | --- | --- | --- |
| COc1ccc([N+](=O)[O-])cc1[I+]c1cc([N+](=O)[O-])ccc1OC | 19% | 95% (active) | 93.2% (active) | 58% | 89% (active) | 76.3% (active) | 49% | 95% (active) | 92.2% (active) | 16% | 86% (active) | 94.2% (active) | 9% | 85% (active) | 90.8% (active) | 57% | 98% (active) | 95.7% (active) |
| CNC(=O)OC(C)CN1c2ccccc2Sc2ccc(Cl)cc21 (configuration not stated) | 12% | 97% (active) | 89.1% (active) | -11% | 99% (active) | 84.5% (active) | 2% | 45% | 90.9% (active) | 19% | 98% (active) | 86.5% (active) | 26% | 98% (active) | 88.3% (active) | 19% | 98% (active) | 88.2% (active) |
| c1cc(C2=NCCN2)ccc1Nc1ccc(-c2cc3ccc(C4=NCCN4)cc3[nH]2)cc1 | 99% (active) | 99% (active) | 58.1% | 99% (active) | 98% (active) | 99.2% (active) | 99% (active) | 99% (active) | 51.3% | 99% (active) | 99% (active) | 98.9% (active) | 99% (active) | 99% (active) | 99.3% (active) | 99% (active) | 99% (active) | 98.5% (active) |
| CCN(CC)Cc1cc(N=Nc2c(O)ccc3c(N=Nc4ccc(O)c(CN(CC)CC)c4)c(O)ccc23)ccc1O | 62% | 86% (active) | 96.4% (active) | -2% | 53% | 85.4% (active) | 1% | 76% (active) | 94.3% (active) | -7% | 56% | 56.6% | -1% | 61% | 65.8% | -1% | 72% (active) | 93.7% (active) |
| N#CC1C(=O)SC2c3ccccc3C(=O)c3ccccc3C12 (configuration not stated) | -3% | 51% | 63.8% | -28% | -4% | 0.05% | -6% | 5% | 38% | 6% | 36% | 42.6% | -8% | 27% | 32.8% | -8% | 58% | 69.8% |
| N#Cc1cc2cccn2c2c1cnn2-c1ccccc1 | -6% | -5% | 19% | 8% | 4% | -6.8% | -1% | -11% | -1.5% | 3% | 7% | 9.65% | 6% | 5% | -46.9% | -10% | 12% | -2.95% |
| O=S(=O)(Cl)c1ccc(Br)cc1 | 45% | 99% (active) | 37.3% | 68% | 100% (active) | -4.55% | 72% (active) | 99% (active) | 0.15% | 21% | 100% (active) | -76.1% | 84% (active) | 99% (active) | 9.25% | 28% | 99% (active) | 0.55% |
| CCc1ccccc1NC(=O)C1=C(C)NC(C)=C(C(=O)Nc2c(CC)cccc2CC)C1c1ccc2c(c1)OCO2 (configuration not stated) | 30% | 30% | 89.5% (active) | 22% | 22% | 88.7% (active) | 29% | 29% | 89.3% (active) | 15% | 15% | 85.8% (active) | 24% | 24% | 90.3% (active) | 28% | 28% | 87.7% (active) |
| C/C=C(\C)C(=O)OC1C(C)C2(O)C(C=C(CO)CC3(O)C(=O)C(C)=CC32)C2C(C)(C)C12OC(=O)CCCCCCCCC (configuration not stated) | 0% | 85% (active) | 79% (active) | -3% | 90% (active) | 84.1% (active) | -15% | 89% (active) | 83.4% (active) | 24% | 86% (active) | 75.7% (active) | 33% | 89% (active) | 80.9% (active) | 22% | 86% (active) | 81.6% (active) |
| CCCCCC(CCCCC)C(=O)O | 0% | 63% | 78.6% (active) | -7% | 52% | 70.2% (active) | -20% | 48% | 72% (active) | -11% | 50% | 78% (active) | -5% | 29% | 66.2% | -1% | 60% | 79.5% (active) |
| Cc1ccc2nc(-[n+]3cc4ccccc4cc3C)ccc2c1 | 9% | 99% (active) | 89% (active) | 1% | 100% (active) | 87.6% (active) | 3% | 99% (active) | 89.3% (active) | -1% | 83% (active) | 17.2% | 1% | 100% (active) | 87.7% (active) | 5% | 98% (active) | 87.3% (active) |
| C=C1CC(Cn2ccc(=O)[nH]c2=O)(c2ccc(Cl)cc2)OC1=O (configuration not stated) | 11% | 64% | 47.9% | -4% | 85% (active) | 49.8% | -22% | 80% (active) | 70% (active) | 27% | 35% | 39.5% | 6% | 87% (active) | 65.8% | 19% | 81% (active) | 74.1% (active) |
| C[C@H](CCC(=O)O)[C@H]1CC[C@H]2[C@@H]3[C@@H](O)C[C@@H]4C[C@H](O)CC[C@]4(C)[C@H]3CC[C@]12C | 14% | 97% (active) | 79.9% (active) | 7% | 96% (active) | 99% (active) | 19% | 99% (active) | 81.3% (active) | -1% | 97% (active) | 76.5% (active) | 21% | 99% (active) | 98.5% (active) | 12% | 99% (active) | 88.7% (active) |
| CCOC1=C(NC(C)=O)C(=O)c2ccccc2C1=O | 5% | 97% (active) | 99% (active) | -7% | 97% (active) | 85.9% (active) | -2% | 98% (active) | 97.3% (active) | 60% | 97% (active) | 83.3% (active) | 8% | 97% (active) | 94.7% (active) | 2% | 98% (active) | 97.7% (active) |
| O[C@H]1[C@H]2c3cc4c(cc3CN3CCC(=C[C@@H]1O)[C@H]23)OCO4 | 13% | 98% (active) | 91.5% (active) | 19% | 99% (active) | 93.6% (active) | 23% | 98% (active) | 93.2% (active) | 77% (active) | 98% (active) | 90.7% (active) | 0% | 98% (active) | 91.2% (active) | 26% | 99% (active) | 92.2% (active) |
| CN1C(=O)C2N(C(=O)C1(C)S)c1ccccc1C2(C)C (configuration not stated) | -5% | 37% | 47.7% | -4% | 29% | 32.5% | -3% | 41% | 15.7% | -14% | 49% | -17.6% | -4% | 25% | 10.3% | -1% | 32% | 24.8% |
| N#C/C(=C\c1c(Cl)cccc1Cl)c1nc2ccccc2[nH]1 | 38% | 97% (active) | 87.7% (active) | 22% | 99% (active) | 90.2% (active) | 33% | 99% (active) | 90.6% (active) | 23% | 98% (active) | 88.9% (active) | 35% | 98% (active) | 91.5% (active) | 42% | 98% (active) | 88.8% (active) |
| CC[N+]1(C)CCC(O)(/C=C/c2ccccc2)C(C(=O)/C=C/c2ccccc2)C1 (configuration not stated) | 7% | 98% (active) | 99.3% (active) | 11% | 99% (active) | 99.7% (active) | 12% | 54% | 99.2% (active) | 8% | 98% (active) | 83% (active) | 7% | 99% (active) | 99.3% (active) | 11% | 99% (active) | 99.3% (active) |
| CN(C)c1ccc(C(O)(Cc2cccc(C#N)c2)c2ccc(N(C)C)cc2)cc1 | 2% | -13% | 63.5% | 0% | -6% | 55.9% | -4% | -10% | 52.8% | -2% | -16% | 66% | 2% | -5% | 69% | -2% | -70% | 56.8% |
